We go through 17 compounds from PubChem BioAssay AID743365 (National Center for Advancing Translational Sciences (NCATS), 2014).

SMILES strings stand for the structures.

The assay is described as follows: qHTS profiling of inhibitors of Plasmodium falciparum (DD2) proliferation (acoustic dispense). As to conditions: P. falciparum Dd2 in erythrocytes, SYBR Green DNA, 72 h; at 49.8 µM (top of the series) unless noted. From the text:
Plasmodium falciparum is a virulent malarial parasite that kills 1-2 million people worldwide each year. Transmitted by mosquitoes, the sporozoite form of the parasite enters the blood stream to infect hepatocytes, where they become merozoites that infect red blood cells (erythrocytes). Within erythrocytes, merozoites begin a […] cycle of growth and division, after which the parasite is released to infect new red blood cells. Gametocytes, which form within erythrocytes as well, circulate in the bloodstream and are ingested by the mosquito, thereby completing the life cycle. To profile malarial isolates for differential chemical responses and to identify inhibitors of malarial growth, an assay that measures P. falciparum growth and replication within erythrocytes was employed. This assay uses a DNA binding fluorescent dye (SYBR Green) to detect parasite DNA following cell lysis. Because mature erythrocytes lack DNA, only Plasmodium-derived DNA is detected.
The SYBR Green viability assay was adapted from a method described previously (Plouffe et al., 2008). For screening 3 ul culture medium was dispensed into 1536 well black clear bottom plates (Aurora Biotechnologies) using a Multidrop Combi (Thermo Fisher Scientific Inc.), 23 nL of compounds in DMSO were added by an acoustic dispenser (EDC Biosystems), and 5 ul of erythrocytes infected with P. falciparum (0.3% parasitemia, 2.5% hematocrit final concentration) were added. The plates were incubated at 37 C in a humidified incubator in 5% CO2 for 72 h, and 2 ul lysis buffer (20 mM Tris HCl, 10 mM EDTA, 0.16% saponin, 1.6% triton X, 10X SYBR Green I supplied as 10,000X […] by Invitrogen) was added to each well. The plates were mixed for 25 sec with gentle shaking and incubated overnight at room temperature in the dark. The following morning, fluorescence intensity at 485(14) nm excitation and 535(25) nm emission wavelengths was measured on an EnVision (Perkin Elmer) plate reader. Plate reads were normalized relative to the control inhibitor (0.29 uM artemisinin) and vehicle (DMSO) wells present on each plate and then corrected by an algorithm using vehicle-only control plates at the beginning and end of the compound plate stack.
Consider `CN1C(=O)C[C@H](C(=O)N[C@@H](Cc2cnc[nH]2)C(=O)N2CCC[C@@H]2C(N)=O)NC1=O`, for which the parasite growth, lower = inhibition was found to be 82%.

As for `CO[C@H]1CCC(O[C@H]2C[C@H]([C@]3(C)CC[C@]4(C[C@H](O)[C@@H](C)[C@@H]([C@@H](C)C=C(C)C(=O)[C@H](C)C[C@H](C)C(=O)O)O4)O3)O[C@]3(O[C@@H]([C@H]4O[C@@](O)(CO)[C@H](C)C[C@H]4C)C[C@H]3C)[C@H]2C)O[C@H]1C` (some centres not stated), the parasite growth, lower = inhibition was determined as 104%.

On to `CC1=C(O)C(=O)C=C2C1=CC=C1[C@@]2(C)CC[C@@]2(C)[C@@H]3C[C@](C)(C(=O)O)CC[C@]3(C)CC[C@]12C`, for which the parasite growth, lower = inhibition turned out to be 3.33%.

With `CC(=Cc1csc(C)n1)[C@@H]1C[C@H]2O[C@@H]2CCC[C@H](C)[C@@H](O)[C@@H](C)C(=O)C(C)(C)[C@@H](O)CC(=O)O1`, the parasite growth, lower = inhibition was 3%.

Consider `CC(C)(N)CNC(=O)CC1CCC2(CC1)OOC1(O2)C2CC3CC(C2)CC1C3` (configuration not stated), for which the parasite growth, lower = inhibition was -0.141%.

Take `CC(=O)N(O)CCCP(=O)(O)O`: the parasite growth, lower = inhibition was 4.17%.

Regarding `O=C(C[C@@H]1NCCC[C@@H]1O)Cn1cnc2ccccc2c1=O`, the parasite growth, lower = inhibition is -0.505%.

For the compound `C[C@H]1CCCC=CC2C[C@H](O)C[C@@H]2[C@H](O)C=CC(=O)O1` (some centres not stated), the parasite growth, lower = inhibition was -0.172%.

With `CC(=O)Nc1nnc(S(N)(=O)=O)s1`, the parasite growth, lower = inhibition is 91%.

Regarding `CC=C1C2C=C(C)CC1(N)c1ccc(=O)[nH]c1C2` (configuration not stated), the parasite growth, lower = inhibition was 97.1%.

As to `C[C@@H]1C[C@@H]([C@H](O)CC2CC(=O)NC(=O)C2)C(=O)[C@@H](C)C1`, the parasite growth, lower = inhibition turned out to be 0.0707%.

As to `COC(=O)[C@@]1(OC)C[C@@H]2O[C@@]1(C)n1c3ccccc3c3c4c(c5c6ccccc6n2c5c31)C(=O)N(C)C4`, the parasite growth, lower = inhibition was determined as 13.1% [at 16.5 µM].

As for `COC1=CC(C)=C[C@@H](C)[C@@H](O)[C@@H](C)CC(C)=CC=C[C@H](OC)[C@H]([C@@H](C)[C@@H](O)[C@H](C)[C@@]2(O)C[C@@H](O)[C@H](C)[C@@H](C(C)C)O2)OC1=O`, the parasite growth, lower = inhibition is 0.538%.

Consider `C[C@]12O[C@H](C[C@@]1(O)C(=O)O)n1c3ccccc3c3c4c(c5c6ccccc6n2c5c31)CNC4=O`, for which the parasite growth, lower = inhibition was found to be 5.95% [at 4.15 µM].

With `OB1OCc2cc(F)ccc21`, the parasite growth, lower = inhibition is 88.5%.

`CC=C(C)C(=O)N[C@@H](c1ccccc1)[C@@H](O)C(=O)O[C@H]1C[C@@]2(O)[C@@H](OC(=O)c3ccccc3)[C@@H]3[C@]4(OC(C)=O)CO[C@@H]4C[C@H](O)[C@@]3(C)C(=O)[C@H](OC(C)=O)C(=C1C)C2(C)C`: the parasite growth, lower = inhibition was found to be 4.37%.

For the compound `O=c1[nH]c2ccc(Cl)cc2c(N[C@@H]2CN3CCC2CC3)c1-c1nc2ccccc2[nH]1`, the parasite growth, lower = inhibition stood at 0.0567%.
